The results in this text go back to PubChem BioAssay AID738 (SRMLSC, 2007).

Hit rate of the full screen: of about 98,000 compounds, about 4,900 (5%) were called active. The full list was thinned out, with actives kept by preference. A number with no mark means an inactive call. Cut-off read from the data, not from the text of the source: active = inhibition above about 30%; inactive = the rest.

A short description of the assay: yeast control strain growth suppression – counter-screen for post-Golgi transport modulator project, primary screen (AID 738). As to conditions: efflux-deficient yeast background strain, growth absorbance A615, 16 h; at 10 µM; active compounds read high.
`Cc1cc(C=O)c(C)n1-c1ccc(NC2CCCCC2)c([N+](=O)[O-])c1`: the inhibition was 39% (active).
The same measure for `CCOc1ccc(NC(=O)N(CCC(C)C)C(C)c2ccco2)cc1` (stereo not given): 14.1%.
In the case of `CCN(CC)c1nc(-c2ccccc2)cc(C(F)(F)F)c1C#N`, the inhibition was 13.7%.
The same measure for `Clc1ccc(Nc2nc(-c3cccs3)cs2)nc1`: 45.4% (active); for `O=C(CN1C(=O)CC(c2ccccc2)=Nc2ccccc21)NC1CCCCC1`: 7.73%; for `CC(C)C(=O)OCC(=O)Nc1ccc2c(c1)CCC2`: 3.52%.
The same measure for `CCc1nc(Nc2ccc3nccnc3c2)c2oc3ccccc3c2n1`: 4.28%.
Turning to `Cc1ccc(CNC(=O)CCNC(=O)Cn2ccc3ccccc3c2=O)cc1`, the inhibition was 7.83%.
Under `CCN(c1ccccc1)S(=O)(=O)c1ccc(NC(=O)C(C)(C)C)cc1` stands 28.9%.
Under `CCOC(=O)/C(=C\c1ccc([N+](=O)[O-])cc1)C(=O)c1cc(C(C)=O)c(Nc2ccccc2)s1` stands 92% (active); under `O=C(O)CSCC(=O)Nc1cccc(C(F)(F)F)c1`, 4.42%.
The same measure for `COc1ccccc1Oc1ccc(S(=O)(=O)Nc2cccnc2)cc1`: 0.59%; for `CC(C)C(c1nnnn1Cc1ccccc1)N1CCC(C(N)=O)CC1` (stereo not given): -0.16%; for `O=C(Cc1ccc(-n2c(=O)[nH]c3ccccc3c2=O)cc1)N1CCN(c2cccc(Cl)c2)CC1`: 37.3% (active).
In the case of `COc1cccc(/C=N\Nc2nncc(-c3ccccc3)n2)c1`, the inhibition is 7.59%.
Under `c1ccc(CSc2nnc(-c3ccco3)n2Cc2ccccc2)cc1` stands 38.6% (active); under `O=C(CCNS(=O)(=O)c1ccccc1C(F)(F)F)NCc1ccc2c(c1)OCO2`, -1.95%.
The same measure for `CC(C)NC(=O)c1ccc(Sc2ccccc2)c([N+](=O)[O-])c1`: -2.82%; for `COc1cc(SC)ccc1C(=O)NCCOc1ccccc1Cl`: 28.9%.
Under `O=S(=O)(Nc1ccccn1)c1ccc(Oc2ccccc2)cc1` stands 5.52%.
For the compound `Cc1cccc(NC(=S)Nc2ccc(Br)cc2)c1`, the inhibition is 0.28%.
Under `O=C(Oc1ccc([N+](=O)[O-])cc1)c1ccc2ccccc2n1` stands 41.8% (active).
For the compound `O=C(O)c1ccccc1NC(=S)NC(NC(=O)c1ccccc1[N+](=O)[O-])C(Cl)(Cl)Cl` (stereo not given), the inhibition is 21.6%.
Under `COc1ccc(OCC(=O)NCCc2ccc(S(N)(=O)=O)cc2)cc1` stands -0.6%.
`COc1ccc(Cl)cc1C(=O)Nc1ccc(N(C)C(C)=O)cc1`: the inhibition is 32.4% (active).
Turning to `Cn1cnc([N+](=O)[O-])c1Sc1ccccc1`, the inhibition was 7.56%.
Under `CCn1c(C)nc2c1C(=O)c1ccccc1C2=O` stands 4.03%; under `CSc1ccc(S(=O)(=O)NC2CCCCC2)cc1`, 10.7%.
The same measure for `Cc1ccc(N2C(=O)C(Cc3ccccc3)NC2=S)cc1` (stereo not given): 5.73%.
Under `COc1ccc(/C=C(\NC(=O)c2ccc(OC)c(OC)c2)C(=O)NCCc2c[nH]c3ccccc23)cc1` stands 6.34%; under `Cc1ccc(S(=O)(=O)N(C)CC(=O)N2CCc3ccccc32)cc1`, 2.58%.
As for `Cc1nn(CC(=O)Nc2nc3ccccc3s2)c(C)c1[N+](=O)[O-]`, the inhibition was -2.54%.
For the compound `C=CCOC(=O)C1=C(C)NC(SCC(=O)OCC)=C(C#N)C1c1ccc(C)cc1` (stereo not given), the inhibition was 18.4%.
For the compound `COc1cccc(Oc2ccc(N)cc2)c1`, the inhibition was 34% (active).
As for `COc1ccc(C(=S)Nc2ccccc2)cc1`, the inhibition was -2.5%.
Regarding `O=C(Cn1cc2c(n1)CCCCC2)NCCN1CCOCC1`, the inhibition was -2.81%.
With `Cc1ccc(OCC(O)CN2CCN(CC(O)COc3ccc(C)cc3Cl)CC2)c(Cl)c1` (stereo not given), the inhibition is 94.4% (active).
In the case of `c1ccc2c(CSCc3nc4ccccc4[nH]3)cccc2c1`, the inhibition was 14.3%.
On to `COC(=O)/C=C/C(=O)NCc1ccco1`, for which the inhibition was 4.81%.
The same measure for `N=c1c2c(-c3ccccc3)c(-c3ccccc3)oc2ncn1Cc1ccco1`: 26.2%; for `Cc1cc(C)nc(SC(C)C(=O)N/N=C/c2cccs2)n1` (stereo not given): 6.8%; for `CCC1(CC)Cc2ccccc2-c2nc3ccccc3c(=O)n21`: 8.32%.
Under `O=C(CSc1nnnn1-c1ccc2c(c1)CCC2)Nc1ccc2c(c1)OCCO2` stands 39.2% (active).
Under `COc1cc(C(=O)N2CCN(C/C=C/c3ccccc3)CC2)cc(OC)c1C` stands 8.75%; under `CCC(=O)NC(=Nc1nc2ccccc2s1)NC(=O)CC`, 35.9% (active).
As for `N#C/C(=C(/O)COc1cccc2ccccc12)c1nc2ccccc2[nH]1`, the inhibition is -2.22%.
Under `O=C(Nc1cccc2ncccc12)C(Cl)(Cl)Cl` stands 8.77%.
Under `COc1ccccc1C(=O)NN1C(=O)C2C3C=CC(O3)C2C1=O` (stereo not given) stands 3.54%; under `CCN(CC)C(=O)CSc1nnc(-c2cccc(OC)c2)o1`, 2.38%.
Under `CCOc1ccc2nc(N3CCCN(C(=O)Nc4ccccc4C)CC3)c(C#N)cc2c1` stands 56.8% (active); under `Cc1occc1C(=O)NNC(=S)NCC(C)C`, 3.2%; under `Cc1cc(C)nc(NC(=O)C(C)N2C(=O)c3ccccc3C2=O)n1` (stereo not given), -0.16%.
Turning to `CCOc1ccc(OCC)c(-c2c(=O)n(OCc3ccc(Cl)cc3)c3ccccc3[n+]2[O-])c1`, the inhibition was 11.6%.
The same measure for `Cc1cccc(N2CCN(C(c3ccccc3)c3nnnn3CC3CCCO3)CC2)c1C` (stereo not given): 44.4% (active).
Under `CN(C(=O)CSc1nc(C2CC2)nc2ccccc12)c1nc(-c2ccccc2)cs1` stands 3.27%; under `O=C(N/N=C/c1ccsc1)c1cc(O)cc(O)c1`, 1.53%; under `Nc1c(-c2cccc(Cl)c2)cnn1-c1cccc([N+](=O)[O-])c1`, 4.05%.
Regarding `Cn1c(NN)nc2sc3c(c2c1=O)CCC3`, the inhibition is 7.4%.
The same measure for `CCOc1cccc(C(=O)Nc2cnn(Cc3ccccc3)c2)c1`: -4.4%.
Under `CCOC(=O)N1CCN(C(=O)c2ccc(CN(c3ccc(C)c(C)c3)S(C)(=O)=O)cc2)CC1` stands 3.07%; under `CCOC(=O)Cc1csc(NC(NC(=O)OCC)(C(F)(F)F)C(F)(F)F)n1`, -12.3%.
The same measure for `CC(C)Cn1c(CN(Cc2ccccc2)Cc2ccccc2)nc2c1c(=O)n(C)c(=O)n2C`: 33.1% (active).
For the compound `c1ccc(-c2cn3c(n2)CCc2ccc4cccnc4c2-3)cc1`, the inhibition was 42.3% (active).
Under `CC(=O)Nc1ccc(N2C(=O)C3C4CC(=O)C(c5ccccc54)C3C2=O)cc1` (stereo not given) stands -8.39%.
The same measure for `c1ccc(-c2cn3cccnc3n2)cc1`: 10%.
